In PubChem BioAssay (NCI):
The panel holds about 79,000 compounds, 15% with a hit somewhere; the sample as a whole holds those more often. Values without a mark were called inactive. Activity calls are given as the source filed them. No stated cut-off is given here; in the data, active means growth inhibition above about 70%; inactive means the rest.

Experiments:
[1] = NCI Yeast Anticancer Drug Screen. Data for the rad50 strain (AID 155);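 further: 0% = growth of vehicle-only cultures of the same strain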; conditions: S. cerevisiae rad50 strain growth inhibition, hits give high values
Procedure, shortened: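 Growth of the mutant yeast was measured after compound exposure and referenced to vehicle-treated cultures.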

[2] = NCI Yeast Anticancer Drug Screen. Data for the mec2-1 strain (AID 157); conditions: S. cerevisiae mec2-1 strain, hits give high values
Procedure, shortened: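 Growth inhibition is read against vehicle-treated controls after compound exposure of the mec2-1 yeast strain, which is defective in DNA damage repair or cell cycle control.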

[3] = NCI Yeast Anticancer Drug Screen. Data for the sgs1 mgt1 strain (AID 161);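 further: 0% = growth of cultures given vehicle only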; conditions: S. cerevisiae sgs1 mgt1 strain, hits give high values
Procedure, shortened: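 This yeast growth screen uses a strain with defined DNA-repair lesions; compound-treated growth is compared with vehicle-treated growth.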

[4] = NCI Yeast Anticancer Drug Screen. Data for the cln2 rad14 strain (AID 165);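 further: 0% = growth equal to vehicle treated cultures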; conditions: S. cerevisiae cln2 rad14 strain, hits give high values
Procedure, shortened: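 Growth inhibition, relative to vehicle-treated controls, is the read-out. The test organism is a yeast strain with defined genetic alterations, cln2 rad14.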

[5] = NCI Yeast Anticancer Drug Screen. Data for the bub3 strain (AID 167); conditions: S. cerevisiae bub3 mutant strain, hits give high values
Procedure, shortened: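 Whole-cell yeast assay. The mutant strain was incubated with compounds, and growth inhibition was determined by comparison with vehicle-treated cells.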

[6] = NCI Yeast Anticancer Drug Screen. Data for the mlh1 rad18 strain (AID 175); conditions: S. cerevisiae mlh1 rad18 strain growth inhibition, hits give high values
Procedure, shortened: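 Cells of a genetically altered yeast strain, deficient in DNA damage repair, were treated with compound. Their growth was then compared with that of vehicle-treated cultures to give inhibition.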

[7] = at 5.0 µM (retest, dose inferred, filed as 0.5)
[8] = at 50.0 µM (retest, dose inferred, filed as 5.0)

SMILES	growth inhibition [1, 7]	growth inhibition [1, 8]	growth inhibition ([1]; at 50.0 µM)	growth inhibition [2, 7]	growth inhibition [2, 8]	growth inhibition ([2]; at 50.0 µM)	growth inhibition [3, 7]	growth inhibition [3, 8]	growth inhibition ([3]; at 50.0 µM)	growth inhibition [4, 7]	growth inhibition [4, 8]	growth inhibition ([4]; at 50.0 µM)	growth inhibition [5, 7]	growth inhibition [5, 8]	growth inhibition ([5]; at 50.0 µM)	growth inhibition [6, 7]	growth inhibition [6, 8]	growth inhibition ([6]; at 50.0 µM)
Nc1cccc2c(O)cccc12	-1%	21%	21.6%	3%	18%	9.3%	-1%	15%	20.8%	2%	12%	44.2%	2%	15%	8.55%	-2%	28%	50.2%
C[n+]1c(-c2cccc(OCCCCCCCCCCOc3cccc(-c4c5cc(N)ccc5c5ccc(N)cc5[n+]4C)c3)c2)c2cc(N)ccc2c2ccc(N)cc21	99% (active)	81% (active)	79.4% (active)	99% (active)	84% (active)	84.4% (active)	99% (active)	85% (active)	87.9% (active)	99% (active)	86% (active)	88% (active)	99% (active)	80% (active)	84.2% (active)	97% (active)	68%	87.7% (active)
c1ccc([P+](c2ccccc2)(c2ccccc2)C2CCCC2)cc1	-18%	7%	96.8% (active)	-13%	15%	97.5% (active)	-13%	40%	97.6% (active)	-3%	-1%	98.3% (active)	0%	-1%	95.5% (active)	11%	32%	98.5% (active)
CC(=O)OC1CCC2(C)C(=CCC3C2CCC2(C)C(C(C)N)CCC32)C1 (stereo not given)	8%	98% (active)	98.3% (active)	18%	98% (active)	98.7% (active)	18%	98% (active)	93% (active)	-62%	96% (active)	70.8% (active)	1%	78% (active)	95.8% (active)	8%	98% (active)	98.1% (active)
CCCCc1c2c(nc3c1CCCC3O)/C(=C/c1ccccc1)CCC2 (stereo not given)	0%	42%	50.8%	0%	47%	53.9%	-2%	67%	49.9%	-3%	30%	59.9%	3%	89% (active)	83.7% (active)	1%	71% (active)	80.3% (active)
